We go through ten compounds from PubChem BioAssay (Tox21).

Structures are written as SMILES. Records with an inconclusive call do not appear. The source made the active and inactive calls. Unless noted, the call rests on the fitted dose curve; in most records, active means well fitted curve in the direction sought with a large enough effect in the repeat runs; inconclusive means weak or mixed curves; inactive means no such curve, though single readings can be large; an effect the other way counts as inactive or inconclusive.

A short description of assay [1]: qHTS assay to identify aromatase inhibitors - cell viability counter screen (AID 743084).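 Further: cells stimulated with testosterone during compound exposure; nearly all actives have a fitted effect of over 55% in size.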 In general terms: qHTS replaces the single test concentration by a dilution series.
Assay [2] addresses Aryl hydrocarbon receptor (Homo sapiens) (UniProt P35869). The assay can be described thus: qHTS assay to identify small molecule that activate the aryl hydrocarbon receptor (AhR) signaling pathway (AID 743085). Further: nearly all actives have a fitted effect of over 15% in size. Further: potency means the concentration at half of the fitted maximal effect.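 On activation: HG2L7.5c1 human HepG2 liver cells with stably integrated DRE-driven firefly reporter; series mostly up to about 70 µM.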 Summed up: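 Luminescence read-out: ONE-Glo reagent, 30 min at room temperature, in HG2L7.5c1 HepG2 reporter cells treated 24 h at 37C. Viability was measured beforehand by CellTiter-Fluor fluorescence after 30 min at 37C.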

Assay [3] can be described thus: qHTS assay to identify small molecule that activate the aryl hydrocarbon receptor (AhR) signaling pathway - cell viability counter screen (AID 743086).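 Further: HepG2 liver cells carrying the AhR DRE luciferase reporter; series mostly up to about 70 µM; nearly all actives have a fitted effect of over 45% in size.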 Summed up:
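HepG2-AhR-luc (HG2L7.5c1) cells, 4000/well, treated 24 h at 37 C with compound; viability measured as CellTiter-Fluor fluorescence after 30 min in the same wells as the luciferase read.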

The target of assay [4] is Peroxisome proliferator-activated receptor gamma (Homo sapiens) (UniProt P37231). The assay can be described thus: qHTS assay to identify small molecule agonists of the peroxisome proliferator-activated receptor gamma (PPARg) signaling pathway (AID 743094; active means well fitted activation curve with a large enough effect in the signal ratio in the repeat runs, not every such curve was filed as active; the % refers to the signal ratio). Summed up: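 Compounds dissolved in DMSO were added to PPARg UAS-bla HEK293H cells for 17 h at 37C, and reporter expression was quantified by fluorescence intensity after 1 h with LiveBLAzer B/G FRET substrate.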
Sequence of Peroxisome proliferator-activated receptor gamma (Homo sapiens) (P37231 whole entry, looked up): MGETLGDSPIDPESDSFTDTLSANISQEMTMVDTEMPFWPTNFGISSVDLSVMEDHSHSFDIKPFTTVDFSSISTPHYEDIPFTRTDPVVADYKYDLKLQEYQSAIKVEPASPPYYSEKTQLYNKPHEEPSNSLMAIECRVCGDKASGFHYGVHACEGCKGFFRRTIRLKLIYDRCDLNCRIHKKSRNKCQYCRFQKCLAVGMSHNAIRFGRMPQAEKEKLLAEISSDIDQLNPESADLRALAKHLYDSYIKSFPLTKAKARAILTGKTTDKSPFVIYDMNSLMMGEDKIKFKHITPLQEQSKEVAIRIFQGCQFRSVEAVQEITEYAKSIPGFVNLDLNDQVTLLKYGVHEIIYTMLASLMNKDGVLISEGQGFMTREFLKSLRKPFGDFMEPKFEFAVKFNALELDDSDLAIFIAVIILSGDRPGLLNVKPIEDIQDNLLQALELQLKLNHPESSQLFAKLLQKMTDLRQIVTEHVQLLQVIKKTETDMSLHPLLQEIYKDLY

Assay [5] has the same target. Description: qHTS assay to identify small molecule antagonists of the peroxisome proliferator-activated receptor gamma (PPARg) signaling pathway (AID 743191; calls by dose curve; further: series mostly up to about 63 µM; nearly all actives have a fitted effect of over 30% in size). Summed up: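 GeneBLAzer PPARg UAS-bla HEK293H cells, 5 h post-plating, exposed to compounds 17 h at 37C. LiveBLAzer B/G FRET substrate added for 1 h at room temperature; beta-lactamase reporter read by fluorescence intensity.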

Assay [6] in a line: qHTS assay to identify small molecule antagonists of the peroxisome proliferator-activated receptor gamma (PPARg) signaling pathway - cell viability counter screen (AID 743194). Further: nearly all actives have a fitted effect of over 55% in size. The conditions noted are these: Potency: co-treated with 50 nM rosiglitazone. Summed up:
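Cytotoxicity counter screen in PPARg-bla HEK293H cells, same wells as reporter assay. Compounds plus 50 nM rosiglitazone (final) for 17 h at 37 C, then viability read by CellTiter-Glo luminescence.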

Assay [7] is described as follows: qHTS assay for small molecule agonists of the antioxidant response element (ARE) signaling pathway - cell viability counter screen (AID 743203; calls by dose curve; further: nearly all actives have a fitted effect of over 55% in size). Summed up:
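Following 16 hrs of compound treatment at 37C, HepG2 cells with an ARE-controlled beta-lactamase gene were lysed with CellTiter-Glo. Luminescence was read after 30 min at room temperature.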

Assay [8] in a line: qHTS assay for small molecule activators of the heat shock response signaling pathway - cell viability counter screen (AID 743209). Further: nearly all actives have a fitted effect of over 50% in size. Summed up:
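Readout: CellTiter-Glo luminescence, 30 min at room temperature. System: HSE-bla HeLa cells, 1500/well, plated overnight. Treatment: compounds in DMSO, 5 h at 37 C.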

Assay [9] can be described thus: qHTS assay for small molecule activators of the heat shock response signaling pathway (AID 743210; active means well fitted activation curve with a large enough effect in the signal ratio in the repeat runs, with a control signal flat, not every such curve was filed as active; the % refers to the signal ratio;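 further: HeLa cells with beta-lactamase reporter driven by heat shock elements; series mostly up to about 63 µM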). Summed up:
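Quantitative high-throughput format using an engineered HeLa line in which heat shock response elements drive beta-lactamase; after 5 h with compound, cells received a B/G FRET substrate and fluorescence was read.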

A short description of assay [10]: qHTS assay to identify small molecule agonists of the peroxisome proliferator-activated receptor delta (PPARd) signaling pathway - cell viability counter screen (AID 743211). Further: nearly all actives have a fitted effect of over 55% in size. Summed up:
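Read-out: CellTiter-Glo luminescence, 30 min RT, measured in the same wells as the beta-lactamase reporter. Cells: GeneBLAzer PPAR delta UAS-bla HEK293H, 3000 cells/well, compound exposure 17 h at 37C.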

Assay [11] in a line: qHTS assay to identify small molecule antagonists of the peroxisome proliferator-activated receptor delta (PPARd) signaling pathway - cell viability counter screen (AID 743213). Further: nearly all actives have a fitted effect of over 50% in size. Summed up: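 PPARd-bla HEK293H cells (3000/well) got compound plus 300 nM L165041 agonist for 17 h at 37 C. Viability in the same wells came from CellTiter-Glo luminescence after 30 min at room temperature.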

Assay [12] in a line: qHTS assay to identify small molecule agonists of the farnesoid-X-receptor (FXR) signaling pathway - cell viability counter screen (AID 743218). Further: nearly all actives have a fitted effect of over 45% in size. Summed up:
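Parallel cytotoxicity test: compound-treated (16 h, 37 C) HEK 293T FXR-bla reporter cells were lysed with CellTiter-Glo and luminescence recorded.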

Assay [13] is described as follows: qHTS assay to identify small molecule antagonists of the farnesoid-X-receptor (FXR) signaling pathway - cell viability counter screen (AID 743221; active means well fitted cell-killing curve with a large enough effect in the repeat runs, not every such curve was filed as active; further: nearly all actives have a fitted effect of over 50% in size). Summed up:
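HEK 293T FXR-bla cells, 5 h pre-incubation; compound + CDCA 50 uM final, 16 h, 37 C; beta-lactamase FRET read first, then CellTiter-Glo luminescence, 30 min RT.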

Assay [14] has as its target Vitamin D3 receptor (Homo sapiens) (UniProt P11473). The assay can be described thus: qHTS assay to identify small molecule agonists of the vitamin D receptor (VDR) signaling pathway (AID 743222; calls by dose curve). Summed up:
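In VDR-bla cells, compound-induced beta-lactamase expression is quantified by FRET substrate fluorescence. Treatment lasts 16 h at 37C; substrate develops 2 h at room temperature.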

Assay [15] shares this target. Description: qHTS assay to identify small molecule antagonists of the vitamin D receptor (VDR) signaling pathway (AID 743223; active means well fitted inhibition curve with a large enough effect in the signal ratio in the repeat runs, not every such curve was filed as active; the % refers to the signal ratio). Summed up: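 Beta-lactamase reporter read-out: FRET substrate fluorescence after 2 h at room temperature, following 16 h exposure of VDR-bla cells to test compound plus 3 nM (final) 1alpha,25-dihydroxyvitamin D3 agonist at 37C.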
The target of assay [16] is Peroxisome proliferator-activated receptor delta (Homo sapiens) (UniProt Q03181). Description: qHTS assay to identify small molecule agonists of the peroxisome proliferator-activated receptor delta (PPARd) signaling pathway (AID 743212; calls by dose curve). Summed up:
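Quantitative high-throughput agonist screen in a HEK293H beta-lactamase reporter line under UAS control. Compounds in DMSO, at 37 C. Fluorescence read after 2 h with FRET substrate at room temperature.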

Assay [17] can be described thus: qHTS assay for small molecule agonists of the antioxidant response element (ARE) signaling pathway (AID 743202; active means well fitted activation curve with a large enough effect in the signal ratio in the repeat runs, not every such curve was filed as active; the % refers to the signal ratio). Summed up: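 Agonist mode reporter screen: HepG2 cells with ARE-controlled beta-lactamase are incubated with test compounds for 16 h at 37 C, and beta-lactamase activity is measured as fluorescence of cleaved B/G FRET substrate.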
Assay [18] deals with Peroxisome proliferator-activated receptor delta (Homo sapiens) (UniProt Q03181). Description: qHTS assay to identify small molecule antagonists of the peroxisome proliferator-activated receptor delta (PPARd) signaling pathway (AID 743215; active means well fitted inhibition curve with a large enough effect in the signal ratio in the repeat runs, not every such curve was filed as active; the % refers to the signal ratio;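 further: cells stimulated with agonist L165041 at 300 nM final during compound exposure; series mostly up to about 62 µM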). Summed up: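 HEK293H UAS-bla, PPARd; agonist L165041 300 nM final with cpd in DMSO; 37 C 17 h; FRET substrate, RT 2 h; fluorescence intensity.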
Sequence of Peroxisome proliferator-activated receptor delta (Homo sapiens) (Q03181 whole entry, looked up): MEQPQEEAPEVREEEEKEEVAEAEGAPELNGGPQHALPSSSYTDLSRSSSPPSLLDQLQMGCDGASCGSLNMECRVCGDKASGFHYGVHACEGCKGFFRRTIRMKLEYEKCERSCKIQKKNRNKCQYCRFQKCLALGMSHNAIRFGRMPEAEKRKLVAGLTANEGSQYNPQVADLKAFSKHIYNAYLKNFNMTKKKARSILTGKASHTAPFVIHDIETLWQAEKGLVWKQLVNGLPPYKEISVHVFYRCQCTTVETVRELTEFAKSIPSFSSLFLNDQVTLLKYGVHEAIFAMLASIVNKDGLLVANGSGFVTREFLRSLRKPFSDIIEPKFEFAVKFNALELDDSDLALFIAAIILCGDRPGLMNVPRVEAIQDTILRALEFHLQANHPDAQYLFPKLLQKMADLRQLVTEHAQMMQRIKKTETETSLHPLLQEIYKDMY

Assay [19] has as its target Bile acid receptor (Homo sapiens) (UniProt Q96RI1). The assay can be described thus: qHTS assay to identify small molecule antagonists of the farnesoid-X-receptor (FXR) signaling pathway (AID 743217; active means well fitted inhibition curve with a large enough effect in the signal ratio in the repeat runs, not every such curve was filed as active; the % refers to the signal ratio). Summed up:
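GeneBLAzer FXR-UAS-bla HEK 293T, CDCA-stimulated (50 uM final). Compound treatment 16 h, 37 °C. Detection: beta-lactamase cleavage of B/G FRET substrate, fluorescence.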

Assay [20] shares this target. Description: qHTS assay to identify small molecule agonists of the farnesoid-X-receptor (FXR) signaling pathway (AID 743220; active means well fitted activation curve with a large enough effect in the signal ratio in the repeat runs, not every such curve was filed as active; the % refers to the signal ratio). Summed up:
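Beta-lactamase reporter under UAS control in GeneBLAzer FXR HEK 293T cells (5000/well) measured with LiveBLAzer FRET substrate after 2 h at room temperature. Compound exposure lasted 16 h at 37C.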

Sequence of Vitamin D3 receptor (Homo sapiens) (P11473 whole entry, looked up): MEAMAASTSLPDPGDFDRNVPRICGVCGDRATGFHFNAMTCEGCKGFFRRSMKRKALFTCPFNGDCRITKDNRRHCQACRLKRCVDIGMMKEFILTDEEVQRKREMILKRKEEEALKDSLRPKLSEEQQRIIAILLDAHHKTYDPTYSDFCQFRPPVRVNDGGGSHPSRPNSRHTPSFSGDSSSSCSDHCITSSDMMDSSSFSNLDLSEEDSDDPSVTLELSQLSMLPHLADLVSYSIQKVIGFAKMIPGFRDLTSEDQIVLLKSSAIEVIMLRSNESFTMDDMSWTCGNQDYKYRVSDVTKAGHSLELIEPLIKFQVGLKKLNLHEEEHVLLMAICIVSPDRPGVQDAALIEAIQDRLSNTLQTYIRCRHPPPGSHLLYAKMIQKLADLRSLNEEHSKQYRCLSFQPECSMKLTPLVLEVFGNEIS
Sequence of Aryl hydrocarbon receptor (Homo sapiens) (P35869 whole entry, looked up): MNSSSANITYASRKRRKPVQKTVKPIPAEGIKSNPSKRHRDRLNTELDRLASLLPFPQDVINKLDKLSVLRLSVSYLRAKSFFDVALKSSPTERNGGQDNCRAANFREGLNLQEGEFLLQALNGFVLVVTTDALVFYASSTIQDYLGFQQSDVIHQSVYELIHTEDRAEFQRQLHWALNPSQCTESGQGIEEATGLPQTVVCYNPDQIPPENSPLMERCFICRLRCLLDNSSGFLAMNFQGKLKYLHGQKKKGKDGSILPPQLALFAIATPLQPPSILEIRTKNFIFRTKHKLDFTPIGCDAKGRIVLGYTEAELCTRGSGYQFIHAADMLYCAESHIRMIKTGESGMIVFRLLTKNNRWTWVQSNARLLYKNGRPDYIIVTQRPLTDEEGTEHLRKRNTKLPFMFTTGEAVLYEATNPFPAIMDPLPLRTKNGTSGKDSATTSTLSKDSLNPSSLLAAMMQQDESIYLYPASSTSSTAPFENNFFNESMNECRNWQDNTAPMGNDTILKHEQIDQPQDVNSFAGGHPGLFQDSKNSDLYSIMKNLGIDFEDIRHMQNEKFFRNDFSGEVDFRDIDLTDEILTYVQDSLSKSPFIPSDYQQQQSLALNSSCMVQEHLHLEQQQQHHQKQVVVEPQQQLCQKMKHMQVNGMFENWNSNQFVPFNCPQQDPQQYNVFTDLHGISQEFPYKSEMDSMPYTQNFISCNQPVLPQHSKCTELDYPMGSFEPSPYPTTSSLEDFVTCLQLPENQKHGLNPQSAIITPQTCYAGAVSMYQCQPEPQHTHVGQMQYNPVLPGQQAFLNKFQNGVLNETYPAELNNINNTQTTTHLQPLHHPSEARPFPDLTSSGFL
Sequence of Bile acid receptor (Homo sapiens) (Q96RI1 whole entry, looked up): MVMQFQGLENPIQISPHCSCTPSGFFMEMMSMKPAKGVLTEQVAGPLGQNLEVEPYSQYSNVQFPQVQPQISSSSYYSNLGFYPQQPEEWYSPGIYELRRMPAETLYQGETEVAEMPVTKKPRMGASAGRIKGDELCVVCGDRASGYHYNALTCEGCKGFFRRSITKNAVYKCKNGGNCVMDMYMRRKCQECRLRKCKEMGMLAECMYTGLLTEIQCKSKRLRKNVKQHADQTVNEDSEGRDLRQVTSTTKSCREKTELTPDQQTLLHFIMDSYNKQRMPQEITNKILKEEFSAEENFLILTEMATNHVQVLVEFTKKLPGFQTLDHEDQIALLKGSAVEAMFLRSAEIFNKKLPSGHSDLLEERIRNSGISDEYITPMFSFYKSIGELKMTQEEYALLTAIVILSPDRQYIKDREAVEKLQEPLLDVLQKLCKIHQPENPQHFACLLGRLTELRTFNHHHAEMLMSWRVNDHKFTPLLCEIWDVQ

Consider `ClC(Cl)(Cl)C(Cl)(Cl)Cl`, for which the Potency result in [1], in assay [2], in assay [5], in assay [6], in [7] and in assay [8] was “inactive” in each case. For the same compound, the Potency result in assay [10] and in [12] was “inactive” throughout. For the same compound, the compound was classed as inactive in [3], in assay [4], in assay [9], in assay [11], in assay [13] and in assay [14]. The compound was classed as inactive in assay [15].

Regarding `CCC/C(=N\OCC)C1=C(O)CC(CC(C)SCC)CC1=O` (stereo unspecified), the Potency result in assay [1], in [2], in assay [5], in [6], in assay [7] and in assay [8] was “inactive” throughout. In addition, the Potency result in [10] and in [12] was “inactive” throughout. Besides, the compound was called inactive in assay [3], in assay [4], in assay [16], in [11], in assay [13] and in assay [14].

With `N#Cc1c(Cl)cccc1Cl`, the Potency entry in assay [1], in [2], in assay [5], in assay [6], in assay [7] and in assay [8] was “inactive” each time. For the same compound, in [10], the Potency result was “inactive”. In addition, the compound was classed as inactive in [3], in assay [4], in assay [9], in assay [11] and in assay [13].

Consider `CNCC(=O)c1ccc(O)c(O)c1`, for which the Potency result in assay [1], in assay [2], in assay [5], in assay [6], in assay [7] and in assay [8] was “inactive” each time. The Potency entry in [10] and in [12] was “inactive” each time. Moreover, the result in assay [3], in assay [4], in assay [13] and in assay [14] was inactive.

Take `CCC(Cl)[N+](=O)[O-]` (stereo unspecified): the Potency result in assay [1], in assay [2], in assay [6], in [17], in [7] and in assay [8] was “inactive” each time. Also, the Potency result in assay [10], in assay [19] and in [12] was “inactive” in each case. For the same compound, the compound was classed as inactive in assay [3], in assay [4], in assay [9], in assay [11], in assay [18] and in assay [20]. In addition, the call in assay [13], in assay [14] and in [15] was inactive.

Consider `COC(=O)c1ccccc1S(=O)(=O)NC(=O)Nc1nc(C)cc(C)n1`, for which the Potency result in assay [1], in assay [2], in assay [5], in assay [6], in [7] and in assay [8] was “inactive” in each case. For the same compound, the Potency result in assay [10] and in assay [12] was “inactive” each time. For the same compound, the outcome in assay [3], in assay [4], in assay [11], in assay [13], in [14] and in [15] was inactive.

With `CC1(C)C(=O)NC(=O)NC1=O`, the Potency result in assay [1], in assay [2], in assay [6], in [7], in assay [8] and in assay [10] was “inactive” throughout. For the same compound, the Potency entry in [12] is “inactive”. For the same compound, the call in assay [3], in assay [4], in [9], in assay [11], in [13] and in [14] was inactive.

Take `CCC(=O)c1ccccc1`: the Potency result in assay [1], in [2], in assay [6], in assay [17], in assay [7] and in assay [8] was “inactive” throughout. Moreover, the Potency result in [10], in assay [19] and in assay [12] was “inactive” throughout. The compound was called inactive in [3], in assay [4], in assay [9], in assay [16], in assay [18] and in assay [13]. Moreover, the call in assay [14] and in assay [15] was inactive.

Take `CCOP(=S)(OCC)Oc1ncn(-c2ccccc2)n1`: the Potency entry in assay [1], in assay [5], in assay [6], in assay [7], in assay [8] and in assay [10] was “inactive” in each case. Also, the Potency result in assay [19] was “inactive”. The Potency in [2] was 24.3 µM (active). Also, the outcome in assay [3], in assay [4], in [9], in assay [11], in assay [20] and in [13] was inactive. Moreover, the outcome in assay [14] and in assay [15] was inactive.

Consider `CCSC(=O)N(CC)C1CCCCC1`, for which the Potency result in assay [1], in assay [2], in assay [6], in assay [17], in assay [7] and in assay [8] was “inactive” throughout. Besides, the Potency entry in assay [10], in [19] and in assay [12] was “inactive” throughout. The call in [3], in assay [4], in [9], in [16], in assay [13] and in assay [14] was inactive.
